Most compounds without a hit are left out; they make up all but 5% or so of the library.
SENP6 block = inhibitors of human SENP6 protease | Q9GZR1 | Recombinant SENP6 catalytic domain, aminoluciferin luminescence | inhibition, % at 10 µM | 330,000 compounds, 1.8% hits | AID 2599;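 active means inhibition above about 50% at the single tested dose, limit read from the data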;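 further: plate controls were DMSO wells with enzyme for no effect and DMSO wells lacking enzyme for full effect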
SENP7 block = blocks the human protease SENP7 | Q9BQF6 | inhibition, % at 5 µM | AID 434973 | recombinant SENP7, Z-RLRGG-aminoluciferin luminescence, 40 min | 330,000 compounds, 1.5% hits;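 active means inhibition above about 50% at the single test dose, limit read from the data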;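 further: plate controls were DMSO with enzyme for no effect and no enzyme buffer wells for full effect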
SENP8 block-1 = inhibitors of human SENP8 protease; Q96LD8; purified SENP8, Z-RLRGG-aminoluciferin cleavage, luminescence; inhibition, % at 10 µM; 330,000 compounds, 1.2% hits; AID 2540; in the data active means inhibition above about 50%
Target sequence (Q96LD8 whole entry, looked up): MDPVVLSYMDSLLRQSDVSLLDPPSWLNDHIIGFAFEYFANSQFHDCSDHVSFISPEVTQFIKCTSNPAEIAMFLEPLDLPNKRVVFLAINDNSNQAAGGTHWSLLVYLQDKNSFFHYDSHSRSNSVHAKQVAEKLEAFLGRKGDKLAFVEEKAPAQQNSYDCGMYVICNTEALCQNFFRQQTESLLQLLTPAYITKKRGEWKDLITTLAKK
SENP8 block-2 = inhibitors of human SENP8 protease | 360,000 compounds, 0.64% hits | Q96LD8 | recombinant SENP8, Nedd8 substrate fluorescence | inhibition, % at 20 µM; in the data active means inhibition mostly above about 40%, no sharp cut-off; inactive means mostly below about 27%
EBI2 antag = antagonists of human EBI2 receptor. EBI2 beta-arrestin recruitment, luminescence, 7a,25-OHC stimulated. inhibition, % at 5 µM. 360,000 compounds, 0.81% hits. AID 651636; in the data active means inhibition above about 38%;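 further: enzyme fragment complementation signal reports receptor beta-arrestin coupling in cells; 0% = agonist plus DMSO wells and 100% = wells without agonist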
AHR act = human AHR activation; P35869; AHR-responsive luciferase reporter cells, luminescence; activation, % at 5 µM; 320,000 compounds, 2.5% hits; AID 2796; in the data active means activation above about 47%;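 further: 0% = vehicle wells and 100% = reference agonist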
SENP8 conf = confirmation of human SENP8 protease inhibitors; Recombinant SENP8, Z-RLRGG-aminoluciferin luminescence, 60 min; 6,200 compounds, 40% hits; AID 488912; inhibition, % at 12.5 µM; shares compounds with SENP7 block;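 active means mean inhibition across replicates above about 50%, limit read from the data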
SENP6 conf = confirmation of human SENP6 protease inhibitors; recombinant SENP6, Z-RLRGG-aminoluciferin luminescence; shares compounds with SENP7 block; 6,200 compounds, 58% hits; inhibition, % at 12.5 µM
SENP7 confirm = confirmation of human SENP7 protease inhibitors; recombinant SENP7, Z-RLRGG-aminoluciferin luminescence, 40 min; AID 488917; inhibition, % at 12.5 µM; shares compounds with SENP7 block; 6,200 compounds, 69% hits
Casp3 SENP sel = inhibits human caspase-3 in SENP selectivity test | AID 488918 | 6,200 compounds, 60% hits | purified caspase-3, Z-DEVD-aminoluciferin luminescence, 60 min | inhibition, % at 12.5 µM | shares compounds with SENP7 block;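 active means mean inhibition above about 50%, limit read from the data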;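 further: plate controls were enzyme with DMSO for no effect and wells without caspase-3 for full effect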
Target sequence (P42574 28-227 limits assumed): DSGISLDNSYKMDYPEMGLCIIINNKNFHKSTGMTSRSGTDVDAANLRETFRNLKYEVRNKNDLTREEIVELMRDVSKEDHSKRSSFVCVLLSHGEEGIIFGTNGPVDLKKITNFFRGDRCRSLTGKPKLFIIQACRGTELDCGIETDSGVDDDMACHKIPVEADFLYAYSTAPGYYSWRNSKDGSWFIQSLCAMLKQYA
Luc interf = interferes with luciferase luminescence in SENP counter-screen | shares compounds with SENP7 block | Pre-incubated SENP8/Z-RLRGG-aminoluciferin, luciferase luminescence interference | inhibition, % at 12.5 µM | 6,200 compounds, 39% hits | AID 488919;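 active means mean inhibition above about 50% when retested at one dose, limit read from the data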;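 further: plate controls were DMSO wells with completed reaction for no effect and substrate without enzyme for full effect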
* marks the source's active call; other numbers are inactive results; i = inactive; nt = no result given.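 How the source made its calls, unless noted: active means mean inhibition above about 50% in the one-dose retest (limit read from the data); inactive means the rest.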

SMILES	SENP6 block	SENP7 block	SENP8 block-1	SENP8 block-2	EBI2 antag	AHR act	SENP8 conf	SENP6 conf	SENP7 confirm	Casp3 SENP sel	Luc interf
O=C(Nc1ccc([N+](=O)[O-])cc1)Nc1ccc2[nH]c(=O)[nH]c2c1	-7	-2	-4	20	3	8	nt	nt	nt	nt	nt
Cc1ccc(-c2cnn(-c3cccc([N+](=O)[O-])c3)c2N)cc1	52*	53*	20	11	11	-6	28	28	71*	38	2
CO[C@H]1CN(C)C(=O)c2cc(NC(=O)C3CCOCC3)ccc2OC[C@H](C)N(Cc2nccs2)C[C@H]1C	nt	nt	nt	15	-5	nt	nt	nt	nt	nt	nt
Cc1ccc(Cc2c(-c3ccc(C#N)cc3)nc3ccc(Cl)cn23)cc1	nt	nt	nt	-370	20	nt	nt	nt	nt	nt	nt
COc1ccc(C(=O)c2cc3ccc(O)cc3oc2=O)cc1	100*	97*	95*	-275	4	-2	96*	97*	102*	98*	95*
COc1ccccc1NC(=O)C(=O)NCCC1CCCCN1S(=O)(=O)c1cccs1 (configuration not stated)	-13	3	-6	22	3	27	nt	nt	nt	nt	nt
COc1ccc(CN2C(=O)C(=O)N(CC(N)=O)C2=O)cc1	-2	2	8	2	-13	-1	nt	nt	nt	nt	nt
COc1cccc(C(=O)NCCS(=O)(=O)NCc2ccc(Cl)cc2)c1	-11	-9	-13	7	-3	3	nt	nt	nt	nt	nt
O=C(Nc1ccc(N2CCCCCC2)cc1)c1ccc[nH]1	66*	33	56*	-5	0	4	11	9	-2	-1	35
COc1ccc(Nc2oc(COc3ccc(Cl)cc3)nc2C#N)cc1	0	4	3	12	18	30	nt	nt	nt	nt	nt
CCOCC(=O)Nc1ccc([N+](=O)[O-])cc1C	5	-8	-2	-3	-12	-1	nt	nt	nt	nt	nt
Cc1cc(C)cc(NC(=O)c2cccnc2)c1	17	-2	-12	23	-3	nt	nt	nt	nt	nt	nt
COc1ccc(NC(=O)c2cc3ccccc3o2)cc1	64*	33	35	12	33	34	44	35	71*	50*	9
O=[N+]([O-])c1ccc(/C=N/NC2=NS(=O)(=O)c3ccccc32)cc1	-11	12	-7	23	6	3	nt	nt	nt	nt	nt
O=C(NCCOc1ccccc1)c1ccc2n[nH]nc2c1	58*	32	50*	-2	-6	3	68*	68*	87*	87*	72*
COC(=O)c1ccccc1NC(=O)Nc1cccnc1	77*	1	59*	-33	5	3	5	72*	95*	92*	70*
Cc1ccc2nc(-c3cccc(N)c3)[nH]c2c1	93*	96*	88*	i	-10	-2	-25	91*	101*	95*	93*
CCCCN(C)C(=O)c1cc2cc3cc(OC)ccc3nc2o1	-1	-11	-11	-392	5	19	nt	nt	nt	nt	nt
CC1(C(=O)OCC(=O)NCCNC(=O)COC(=O)C2(C)CC2(Cl)Cl)CC1(Cl)Cl (configuration not stated)	0	5	7	-10	0	0	nt	nt	nt	nt	nt
Nc1c2c(nc3sc4c(c13)CCCC4)-c1ccccc1CC2	92*	90*	92*	-399	11	34	20	93*	96*	82*	6
CCOc1cccc(C(=O)NC(=S)Nc2ccc3c(c2)OCCO3)c1	-10	-12	6	17	11	2	nt	nt	nt	nt	nt
O=C(O)c1ccc(-c2noc(-c3ccccc3Cl)n2)cc1	97*	88*	97*	9	-5	-3	99*	99*	103*	98*	98*
CC(=O)Nc1cccc(OCC(=O)Nc2sccc2C(N)=O)c1	68*	67*	48	4	18	25	40	48	86*	73*	28
CS(=O)(=O)c1ccc2nc(NC(=O)c3cccc([N+](=O)[O-])c3)sc2c1	95*	97*	95*	-14	6	18	98*	99*	102*	97*	78*
Cc1ccc(S(=O)(=O)CCC(=O)Nc2nc(-c3ccncc3)cs2)cc1	52*	-7	5	1	-10	2	10	6	-7	-1	0
SMILES	SENP6 block	SENP7 block	SENP8 block-1	SENP8 block-2	EBI2 antag	AHR act	SENP8 conf	SENP6 conf	SENP7 confirm	Casp3 SENP sel	Luc interf
O=C(/C=C/c1ccccc1Cl)NCc1cccs1	-2	5	-6	18	14	-2	nt	nt	nt	nt	nt
CCc1sc(C(=O)Nc2cccnc2)cc1Br	84*	79*	60*	14	-4	12	0	67*	91*	64*	72*
CCNC(=O)OCc1cn(-c2ccc(Cl)cc2)nn1	15	6	3	17	2	3	nt	nt	nt	nt	nt
COc1ccc(S(=O)(=O)N2CCN(c3ccccn3)CC2)cc1[N+](=O)[O-]	85*	7	2	16	-10	0	-4	-6	-2	8	5
CSc1ccc(-c2cccc3nncn23)cc1	nt	nt	nt	i	6	nt	nt	nt	nt	nt	nt
CCc1cc2cc(C(=O)Nc3ccccc3F)sc2s1	50*	92*	34	8	12	-10	16	58*	98*	80*	5
Oc1ccc(-c2nc3ccccn3c2NCc2ccco2)cc1	56*	1	5	-496	-10	4	25	20	61*	48	44
Cn1c(=O)c2c(SCc3ccccc3)nc(C3CC3)nc2n(C)c1=O	50	68*	10	18	15	2	7	22	25	30	3
Cc1[nH]c2ccccc2c1/C=N/NC(=O)c1ccc(N)cc1	1	1	0	-227	8	19	nt	nt	nt	nt	nt
CC(C)C(=O)N1CCCC1(C)C(=O)Nc1ccc(F)cc1 (configuration not stated)	nt	nt	nt	10	0	nt	nt	nt	nt	nt	nt
O=C(CCC1CCCN(C(=O)c2cc(F)ccc2F)C1)N1CCN(c2ccccn2)CC1 (configuration not stated)	nt	nt	nt	5	-4	nt	nt	nt	nt	nt	nt
CN(C)c1ccc(-c2noc(-c3ccccc3O)n2)cc1	-25	90*	27	-50	8	13	11	19	17	50	12
CN(C)S(=O)(=O)n1cnc([C@@H]2[C@H]3C(=O)OC[C@@H]3C[C@@]23N=CN(Cc2ccccc2)C3=O)c1	16	5	3	-1	-4	1	nt	nt	nt	nt	nt
COc1cccc(-c2nc(-c3cccs3)no2)c1	90*	92*	83*	24	15	29	13	87*	98*	70*	62*

Compound activity (PubChem BioAssay)
